# pS6 MEF inh – inhibitors of mTORC1 signaling in Tsc2-/- p53-/- MEF cells. Tsc2-/- p53-/- MEF, phospho-rpS6 immunofluorescence/PI, 24 h. Potency, µM (highest dose often 38.3 µM), without a hit: at the top dose activity change, negative = inhibition, hits mostly inhibitors. 0.78% of 44,000 active. AID 493208;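 further: plate controls were DMSO for no effect and rapamycin for full effect; nearly all actives have a fitted effect of over 50% in size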
#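 Immunofluorescence of rpS6 phosphorylation in Tsc2-/-, p53-/- MEFs after 24 h compound exposure, normalized to propidium iodide signal. Activity is expressed as % positive cells, thresholded with 7.5 nM rapamycin.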
# S16 viability – cytotoxicity in S16 Pmp22-F2sN Schwann cells. Potency, µM (top dose mostly 57.5 µM), inactives show at the top dose activity change, negative = cytotoxicity, hits mostly cytotoxic. S16 Pmp22-F2sN Schwann cells viability, CellTiter-Glo, 24 h. 0.48% of 43,000 active; further: nearly all actives have a fitted effect of over 65% in size
#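 S16 Pmp22-F2sN Schwann cells (500-1,000/well) in phenol-red-free DMEM with 10% FBS received 23 nL compound by pin tool for 24 h at 37 °C. Viability was then read as CellTiter-Glo luminescence after 15 min at room temperature.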
# p53null 32C tox – p53 null cell cytotoxicity, permissive temperature; H1299-neo p53 null cells, ATP luminescence, 24 h, 32C; Potency, µM (highest dose often 46.1 µM), without a hit: at the top dose activity change, negative = cytotoxicity, most hits filed as cytotoxic; 0.62% of 55,000 active;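 further: 0% = DMSO only and -100% = full killing by 100 µM tamoxifen; nearly all actives have a fitted effect of over 55% in size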
#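 ATP-content luminescence in p53-null H1299-neo cells after 24 h compound exposure (up to 46 uM) at 32C permissive temperature; 0% and 100% killing set by DMSO and 100 uM tamoxifen; Hill-equation AC50.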
# p53null 39C kill – p53 null cell cytotoxicity, nonpermissive temperature; Potency, µM (top dose mostly 46.1 µM), inactives show at the top dose activity, negative = cell killing, actives largely listed as cytotoxic; AID 904; 0.97% of 55,000 active; H1299 p53-null (neo) cells, 39C, ATPlite viability, 24 h;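 further: 0% = DMSO only and -100% = full killing by 100 µM tamoxifen; nearly all actives have a fitted effect of over 50% in size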
#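 H1299 lung cancer cells, p53-null (H1299-neo) or expressing p53 A138V (H1299-p53A138V), were plated overnight at 37C, then exposed to compounds at up to 46 uM for 24 hr at 39C. Viability was read by ATP-based luminescence.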
# PMP22 txn prim – modulators of PMP22 gene transcription in S16 Schwann cells; S16 Pmp22-F2sN Schwann cells (luciferase reporters placed in the Pmp22 gene), FLuc/NLuc coincidence luminescence, 24 h; Potency, µM (series often up to 57.5 µM), for inactives: at the highest dose activity change, negative = inhibition, hits mostly inhibitors; 2% of 43,000 active; AID 1508649; active means clear falling dose curves in both reporters; inconclusive means both reporters move, but less clearly or upward; inactive means either reporter flat; the % is the NLuc reporter signal
#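 Reporter cells (S16 Pmp22-F2sN, 500–1,000 per well) exposed to compounds for 24 h, 37C, 5% CO2; lysis with FLuc read after 10 min, then Stop&Glo and NLuc read after 10 min.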
# Active calls of the source: *; ? = inconclusive; nt = not tested or not shown. A selection: hits, their analogues and other compounds. The true share with any hit is near 3.2%. Unless noted, the call rests on the fitted dose curve; in most records, active means well fitted curve in the direction sought with a large enough effect; inconclusive means small, poorly fitted or top-dose-only effect, or another doubt; inactive means no such curve, though single readings can be large; an effect the other way counts as inactive or inconclusive. Unless noted, on the % scale 0 is the no-effect control and ±100 the full control effect; potency means the concentration at half of the fitted maximal effect.
SMILES,pS6 MEF inh,S16 viability,p53null 32C tox,p53null 39C kill,PMP22 txn prim
COc1ccc(C)cc1Nc1nc(N)c2cc(OC)c(OC)cc2n1,?,?,?,10µM*,?
O=C(Cn1c(=O)c2ccccc2n(CC(=O)Nc2ccc(Cl)cc2)c1=O)NCCc1ccccc1,16.5µM*,-21.3%,-17.7%,-10.3%,-5.2%
Cc1nnc(N2CCC(C(=O)NCCc3ccccc3)CC2)c2nn(-c3ccc(Cl)cc3)c(C)c12,3.1%,-12.8%,5.6%,?,3.8%
Cc1ccc(-n2c(=O)c3ccc(C(=O)NCc4ccco4)cc3n(Cc3ccc(Cl)cc3)c2=O)cc1,11.7µM*,?,-10.5%,?,?
Cc1c(Cl)ccc2sc(N3CCN(C(=O)CCS(=O)(=O)c4ccc(F)cc4)CC3)nc12,-18.5%,?,3.1%,29.7%,11.9µM*
Cc1ccc(C)c(NC(=O)Nc2cccc(-c3cn4cccnc4n3)c2)c1,10.5%,-11.2%,1.0%,?,-97.1%
Cc1ccc(C(=O)CC2(O)C(=O)N(Cc3ccccc3)c3ccccc32)c(C)c1 (configuration not stated),18.5µM*,?,34.0%,24.8%,-26.6%
CCOc1cccc2sc(N(Cc3cccnc3)C(C)=O)nc12,-0.6%,-15.8%,5.6%,17.0%,-16.0%
CCC1=Nc2cc(C(=O)NCc3ccc(C)cc3)ccc2Sc2ccc(C)cc21,-16.4%,-8.0%,42.6%,6.3%,?
CCCOc1ccc(C(=O)Nc2ccc(NC(=O)c3ccccc3)c(C)c2)cc1,13.1µM*,-0.8%,-3.3%,-10.6%,?
CCS(=O)(=O)c1ncc(Cl)c(C(=O)Nc2ccccc2)n1,1.85µM*,6.31µM*,60.6%,20µM*,2.24µM*
Cc1ccc(C)c(Nc2nn3c(=O)c4ccc(C(=O)NC5CCCCC5)cc4nc3s2)c1,-2.3%,-19.4%,-3.9%,11.6%,-20.6%
COCCCNC(=O)CSc1c2c(nc3ccc(Cl)cc13)CCCC2,?,?,24.2%,82.0%,?
CCCCN1C(=O)C(O)(CC(=O)c2ccc(C(C)(C)C)cc2)c2ccccc21 (configuration not stated),?,?,56.5%,20µM*,?
CCN(CC)c1ccc(-c2nc(-c3ccncc3)no2)cc1[N+](=O)[O-],6.1%,1.7%,-9.8%,6.6%,-34.1%
COc1ccc(Cl)cc1NS(=O)(=O)c1cc(Br)cc2c1N(C(=O)C1CC1)CC2,-12.1%,2.8%,-0.1%,-0.4%,-43.8%
O=C1C2=C(Nc3ccccc3SC2c2ccccc2C(F)(F)F)c2ccccc21 (configuration not stated),?,?,-17.0%,?,12.7µM*
O=C(Nc1ccc2nc(SCC(=O)N3CCOCC3)sc2c1)c1cccc(Cl)c1,-12.0%,2.9%,31.6µM*,?,-8.4%
Cc1cc(C)c(NC(=O)Cn2c(=O)n(Cc3ccc4c(c3)OCO4)c(=O)c3ccccc32)c(C)c1,3.6%,-6.1%,4.0%,-11.4%,?
Cc1cc(NC(=O)Nc2csc3c2CCCC3)ccc1Br,0.6%,-2.7%,0.8%,?,?
CCOc1ccccc1NC(=O)c1nc(S(=O)(=O)Cc2cccc(C)c2)ncc1Cl,?,3.16µM*,15.2%,?,1.68µM*
COC(=O)c1c(-c2ccc(Cl)cc2)noc1N1CCN(c2ccccc2F)CC1,0.8%,9.8%,-2.7%,-5.8%,5.8%
CC(NC(=O)C1CCN(c2nc3ccccc3nc2C(F)(F)F)CC1)c1ccccc1 (configuration not stated),5.4%,7.2%,0.9%,-11.9%,-0.1%
COc1ccc(N(Cc2ccccc2)C(=O)c2nc(S(C)(=O)=O)ncc2Cl)cc1,2.07µM*,4.47µM*,12.6µM*,11.2µM*,1.78µM*
COc1ccc(CNC(=O)c2ccc3c(c2)N=C(C)c2c(C)ccc(C)c2S3)cc1,1.0%,14.5%,23.2%,51.5%,?
CCc1cccc(NS(=O)(=O)c2ccc3c(c2)CC(C)N3C(=O)C2CC2)c1 (configuration not stated),-7.5%,?,42.4%,-2.8%,?
Cc1ccc(C)c(N2CCN(C(=O)c3ccc4c(c3)c(C)c(C)n4C)CC2)c1,-6.9%,-3.8%,34.5%,25.1µM*,-11.3%
Cc1ccc(Cc2c(C)nc3c(-c4ccccc4)c(C)[nH]n3c2=O)cc1,1.8%,?,nt,nt,?
CC(C)c1ccc(NS(=O)(=O)c2ccc3nc(-c4ccccc4)[nH]c3c2)cc1,-1.3%,-25.9%,?,20µM*,?
